Assay results taken from PubChem BioAssay (NCI).
Compounds without any hit were thinned out: in the full panel of roughly 83,000, 20% have a hit.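 In brief: 96-well plates, 48 h treatment, single concentration, percent growth endpoint.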 A number with no mark means an inactive call. Active and inactive are the calls of the source. The calls were made as follows: active = growth percent below 10; inactive = the rest.

How the values were obtained:
Assay in all cases: NCI-60 one-dose screen, 48 h (100 = growth as untreated, 0 = no growth, -100 = all killed)
Conditions in all cases: 10 µM
SR leukemia = system: SR leukemia
RPMI-8226 leukemia = system: RPMI-8226 leukemia
OVCAR-8 ovarian = system: OVCAR-8 ovarian
OVCAR-5 ovarian = system: OVCAR-5 ovarian
OVCAR-4 ovarian = system: OVCAR-4 ovarian
SK-OV-3 ovarian = system: SK-OV-3 ovarian
IGROV1 ovarian = system: IGROV1 ovarian
OVCAR-3 ovarian = system: OVCAR-3 ovarian
HS 578T breast = system: HS 578T breast
NCI/ADR-RES ovarian = system: NCI/ADR-RES ovarian
T-47D breast = system: T-47D breast
BT-549 breast = system: BT-549 breast
MDA-MB-435 melanoma = system: MDA-MB-435 melanoma
SW-620 colon = system: SW-620 colon
MCF7 breast = system: MCF7 breast
HCT-116 colon = system: HCT-116 colon
HCC-2998 colon = system: HCC-2998 colon
KM12 colon = system: KM12 colon

SMILES	growth (SR leukemia)	growth (RPMI-8226 leukemia)	growth (OVCAR-8 ovarian)	growth (OVCAR-5 ovarian)	growth (OVCAR-4 ovarian)	growth (SK-OV-3 ovarian)	growth (IGROV1 ovarian)	growth (OVCAR-3 ovarian)	growth (HS 578T breast)	growth (NCI/ADR-RES ovarian)	growth (T-47D breast)	growth (BT-549 breast)	growth (MDA-MB-435 melanoma)	growth (SW-620 colon)	growth (MCF7 breast)	growth (HCT-116 colon)	growth (HCC-2998 colon)	growth (KM12 colon)
COc1ccc(-c2cc(/C=C/C(=O)c3ccc(N)cc3)[nH]n2)cc1OC	10.3%	-12.6% (active)	15.2%	45%	24.4%	39%	29.1%	5.89% (active)	1.16% (active)	78.6%	50.3%	55.4%	46.8%	10.2%	14.9%	17.4%	38.8%	5.98% (active)
O=C(O)CNS(=O)(=O)c1ccc(OCCOc2ccc(S(=O)(=O)NCC(=O)O)cc2)cc1	103%	109%	102%	104%	115%	103%	106%	103%	99.4%	103%	93.5%	105%	113%	103%	98.6%	103%	98.1%	99.5%
CCOC(=S)Sc1ccc([N+](=O)[O-])cc1[N+](=O)[O-]	18.3%	11.9%	93.3%	99.2%	113%	97.1%	99.2%	62.2%	98%	102%	83.6%	24.1%	61.7%	35.4%	65.5%	31%	101%	22.5%
COc1cc(OC)cc(N2CCN(C(=O)Nc3nc4cc(F)ccc4nc3OC)CC2)c1	8.23% (active)	22.7%	12.7%	49%	44%	14.4%	17.6%	-11.8% (active)	37.6%	-2.42% (active)	70.4%	24.4%	-31.9% (active)	22%	23.4%	0.21% (active)	21.4%	13.7%
C#CCNCCCN1C(=O)c2ccc3c4c(ccc(c24)C1=O)C(=O)N(CCCNCC#C)C3=O	-21.1% (active)	12.5%	-31.1% (active)	-73.6% (active)	-97.8% (active)	-42.7% (active)	-75.1% (active)	-27.6% (active)	-22.9% (active)	-32% (active)	-52.1% (active)	-93.8% (active)	-66.9% (active)	-59.8% (active)	-72.7% (active)	-25% (active)	-90% (active)	-80.4% (active)
CCCCC(=O)N(c1ccc(Nc2c3ccccc3nc3cc([N+](=O)[O-])ccc23)cc1)S(C)(=O)=O	5.36% (active)	35%	71.7%	96.9%	81%	80%	48.7%	88.3%	88.3%	101%	15.1%	86.3%	96.8%	71.5%	17.2%	63.4%	86.1%	38.4%
CCc1ccc(-c2nnc(COc3ccc(-c4nc5ccccc5[nH]4)cc3OC)o2)cc1	-8.81% (active)	52.1%	40.9%	96.6%	-36.2% (active)	100%	53.6%	4.63% (active)	14.4%	69.2%	87.9%	51.7%	56.7%	58.1%	33.5%	28.9%	81.6%	58%
Cc1ccc(/C=C2\CN(Cc3cn(CCNc4ccnc5cc(Cl)ccc45)nn3)C/C(=C\c3ccc(C)cc3)C2=O)cc1	-19.5% (active)	-30.2% (active)	8.83% (active)	-10.9% (active)	30.3%	8.53% (active)	28.3%	-50.6% (active)	13.9%	9.21% (active)	-12.3% (active)	-71% (active)	-67.3% (active)	-63.6% (active)	-38.3% (active)	-53.5% (active)	-91% (active)	-93.8% (active)
Nc1c(CNCc2nnn(Cc3ccccc3)c2N)nnn1Cc1ccccc1	90%	94.7%	99.8%	95.5%	92.1%	114%	102%	107%	99%	97.2%	101%	105%	107%	95.9%	101%	103%	98.7%	98.3%
C=CCN1C(=O)/C(=C\c2ccc3c(c2)CCC3)SC1=S	93.1%	91.9%	104%	99.8%	106%	98.6%	106%	109%	112%	105%	91.5%	93.5%	109%	104%	103%	99.8%	106%	104%
COc1cc(OC)cc(-c2ccc(-c3ccc(C(=N)N)cn3)o2)c1	0.771% (active)	-50% (active)	9.75% (active)	-0.187% (active)	23.1%	31.2%	27%	19.4%	-11.6% (active)	74.5%	-56.9% (active)	-3.57% (active)	-63.6% (active)	-90.3% (active)	-66.2% (active)	-86.5% (active)	-87.4% (active)	-11.2% (active)
CCCOCC(O)CNCCN (stereo unspecified)	99.2%	101%	102%	100%	102%	97.4%	116%	121%	112%	123%	103%	110%	98.5%	98.9%	97.4%	104%	131%	122%
O=S(=O)(NC1c2ccccc2Oc2ccccc21)c1cc(Cl)ccc1Cl	66.8%	96.7%	93.5%	109%	80.9%	98.1%	95.5%	98.7%	102%	93.5%	74.1%	91.1%	105%	87.5%	91.9%	90.4%	99.1%	102%
[O-]c1c[n+](-c2ccc(Cl)cc2)no1	97.9%	101%	106%	96.7%	82.1%	105%	80.7%	104%	101%	103%	83.5%	107%	100%	97.5%	84.9%	102%	101%	95.8%
CN(C)CCCN(Cc1ccccc1O)C(=S)Nc1ccc(Cl)cc1	95%	93.5%	98.2%	110%	111%	107%	106%	112%	89%	104%	93.4%	105%	109%	100%	99%	108%	83.4%	105%
NC(=O)C1CCCN(Cc2c[nH]c3ccccc23)C1 (stereo unspecified)	96.9%	105%	98.3%	99.8%	108%	100%	102%	104%	96.6%	94.8%	92.8%	105%	108%	99.5%	101%	103%	100%	102%
N#Cc1ncc(-c2cc(F)ccc2F)c(NC2CCCCCC2)n1	81.6%	57.8%	88.4%	98.9%	80.3%	91.6%	86%	103%	58.2%	91.2%	69.5%	76.2%	93.6%	96.1%	82.3%	85.6%	82.3%	36.4%
